Laboratory results taken from PubChem BioAssay (NCI).
Values joined by “and” are separate entries in the source; they are usually repeats but may differ in a detail not shown here. Equal values may be shown once. This is part of a sample that, as a whole, favours compounds with a hit. Of some 79,000 tested, about 15% had one in any assay. Cut-off read from the data, not from the text of the source: active = growth inhibition above about 70%; inactive = the rest. Where a SMILES comes first, the peptide text is derived from it. [ ]: non-standard residue; d: D form. The star is where a group is joined. ξ: configuration not given here. Cbz = O=C(OCc1ccccc1)*; ξK = NCCCCC(N)C(=O)O

Key:
[1] = NCI Yeast Anticancer Drug Screen. Data for the rad50 strain (AID 155);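 note: 0% = growth of vehicle-only cultures of the same strain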; conditions: S. cerevisiae rad50 strain growth inhibition, hits give high values; at 50.0 µM unless noted
Method in brief: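 Relative growth inhibition (compound vs vehicle) was measured in yeast with a defined repair-gene alteration.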

[2] = NCI Yeast Anticancer Drug Screen. Data for the mec2-1 strain (AID 157); conditions: S. cerevisiae mec2-1 strain, hits give high values; at 50.0 µM unless noted
Method in brief: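 Strain: mec2-1 (DNA repair/cell cycle alteration). Compound exposure, then growth measured; inhibition expressed relative to vehicle.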

[3] = NCI Yeast Anticancer Drug Screen. Data for the sgs1 mgt1 strain (AID 161);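 note: 0% = growth of cultures given vehicle only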; conditions: S. cerevisiae sgs1 mgt1 strain, hits give high values; at 50.0 µM unless noted
Method in brief: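 Read-out: growth inhibition vs vehicle controls. Cells: mutant yeast strain deficient in DNA damage repair.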

[4] = NCI Yeast Anticancer Drug Screen. Data for the cln2 rad14 strain (AID 165);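 note: 0% = growth equal to vehicle treated cultures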; conditions: S. cerevisiae cln2 rad14 strain, hits give high values; at 50.0 µM unless noted
Method in brief: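 Compounds are applied to the cln2 rad14 yeast strain, and growth is then compared with that of vehicle-treated cultures to give inhibition.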

[5] = NCI Yeast Anticancer Drug Screen. Data for the bub3 strain (AID 167); conditions: S. cerevisiae bub3 mutant strain, hits give high values; at 50.0 µM unless noted
Method in brief: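 Screening used yeast with an engineered genetic alteration affecting cell cycle control. Compound-exposed cultures were compared with vehicle cultures, and reduced growth was taken as inhibition.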

[6] = NCI Yeast Anticancer Drug Screen. Data for the mlh1 rad18 strain (AID 175); conditions: S. cerevisiae mlh1 rad18 strain growth inhibition, hits give high values; at 50.0 µM unless noted
Method in brief: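 Read-out is yeast growth inhibition, calculated against vehicle-only controls. The compound was applied to a strain engineered with DNA damage repair alterations.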

Measured: growth inhibition

CC1Cn2c(Cc3ccccc3)nnc2S1 (stereo unspecified)
inactive: [1] -15.2% | [2] 1.25% | [3] 5.45% | [4] 19.5% | [5] -4.6% | [6] -4.75%

OC1(c2cccnc2)c2ccccc2Oc2ccccc21
inactive: [1] -11.8% | [2] 7.25% | [3] 0.7% | [4] -28.1% | [5] -3.7% | [6] -8.2%

O=c1c2ccccc2[nH]c(=S)n1C1CCCC1
inactive: [1] -7.85% | [2] -6.55% | [3] 15.1% | [4] -19.9% | [5] 39.4% | [6] -2.15%

O=NN(CCCl)C(=O)Oc1ccccc1
inactive: [1] -1.95% | [2] -10.6% | [3] -0.05% | [4] 0.15% | [5] -1.9% | [6] -11.3%

Clc1ccc(N=NNc2ccccc2)cc1
inactive: [1] 29.6% and 6.7% | [2] -0.85% and -2.8% | [3] -22.9% and -22.1% | [4] -30.1% and -10.1% | [5] -20.1% and -6.6% | [6] -16.4% and 30.2%

O=C1Oc2ccccc2C(=O)/C1=C/N1C(=O)N/C(=C\c2cccc(O)c2)C1=O
inactive: [1] 21.9% | [2] 19.9% | [3] 37.6% | [4] 45.5% | [5] 15.7% | [6] -7.5%

CC(C(C#N)C(N)=O)C(C#N)C(N)=O (stereo unspecified)
inactive: [1] 10.2% | [2] 12.4% | [3] 5.5% | [4] -4.4% | [5] -23.9% | [6] 14.7%

NC(=O)NN(Cc1ccc2c(c1)OCO2)N=O
inactive: [1] -7.25% | [2] -6% | [3] -5.55% | [4] -16.6% | [5] 16.2% | [6] 1.9%

O=C(O)C1C2CC=CCC21 (stereo unspecified)
inactive: [1] 13.4% | [2] 4.5% | [3] 11.8% | [4] 8.85% | [5] 12.2% | [6] 16.6%

CCC1(C)OCCO1
inactive: [1] 0.5% | [2] -13.5% | [3] -12.1% | [4] -29.9% | [5] 1.05% | [6] 2.2%

CC1C(=O)C(c2cccs2)(C2CCCCC2)CC[N+]1(C)C (stereo unspecified)
inactive: [1] 0% | [2] 4.5% | [3] -6.05% | [4] -19.1% | [5] 1.25% | [6] 17.4%

N#Cc1cccc2c1Nc1ccccc1S2
inactive: [1] -9.75% | [2] -21.8% | [3] -10.7% | [4] 8.8% | [5] 5.9% | [6] -19.9%

CCOC(=O)NC(=S)c1ccc[nH]1
inactive: [1] -10.7% | [2] -42.2% | [3] 0.2% | [4] 4.6% | [5] -36.8% | [6] -20.2%

CC(=O)Nc1cc(NC(C)=O)c2ccc(=O)[nH]c2c1O
inactive: [1] -2.9% | [2] -3.6% | [3] -3.55% | [4] -8.25% | [5] 15.3% | [6] 5.3%

Nc1ccccc1S(=O)(=O)Nc1c(N)nc(SCC(=O)O)[nH]c1=O
inactive: [1] -15.4% | [2] -21.9% | [3] -10% | [4] -4.2% | [5] -12.9% | [6] 0.65%

ClC1c2cccc3cccc(c23)C1Cl (stereo unspecified)
inactive: [1] 6.95% | [2] 8.75% | [3] -0.6% | [4] 4.45% | [5] 7.5% | [6] 10.7%

COc1cc2cnc3c4cc(OCc5ccccc5)ccc4ccc3c2cc1OC
inactive: [1] -10.1% | [2] 3.2% | [3] -1% | [4] 25.3% | [5] 14.2% | [6] -0.25%

CCC(=O)Nc1ccccc1Cl
inactive: [1] 3.6% | [2] -1.1% | [3] -15.4% | [4] -42.6% | [5] -1.95% | [6] 4.95%

N[N+]#COC1C(C(=O)NN)C1C(=O)NN (stereo unspecified)
inactive: [1] -15.9% | [2] -10.4% | [3] -17.5% | [4] 7.75% | [5] 7.05% | [6] -17.9%

O=CC(NC(=O)N(CCCl)N=O)C(O)C(O)C(O)CO (stereo unspecified)
inactive: [1] -8% | [2] -2.3% | [3] 2.15% | [4] -1.7% | [5] -4.95% | [6] 5.75%

O=C(CCCCCCCC(=O)NO)NO
inactive: [1] -10.8% | [2] 6.6% | [3] 12.8% | [4] 3.65% | [5] 2.5% | [6] -9.4%

O=C1NCC1c1ccccc1 (stereo unspecified)
inactive: [1] -12% | [2] -4.85% | [3] -8.65% | [4] 5.35% | [5] 19.1% | [6] 3.45%

CCS(=O)(=O)c1ccc(NC(=O)OC2CCC3(C)C(=CCC4C3CCC3(C)C(C(C)CCCC(C)C)CCC43)C2)cc1 (stereo unspecified)
inactive: [1] 21.5% | [2] 6.15% | [3] 10.2% | [4] 20.4% | [5] -3.25% | [6] 3.65%

C=C(COc1ccc(OC)cc1)C(C)(C)C
inactive: [1] 18.9% | [2] 13.3% | [3] -17.4% | [4] -14.4% | [5] 14.7% | [6] -19.5%

NCC(=O)NC(CCCCNC(=O)OCc1ccccc1)C(=O)O (stereo unspecified) (H-Gly-[ξK](Cbz)-OH)
inactive: [1] -6.8% | [2] 21% | [3] -10.7% | [4] -3.5% | [5] -20.1% | [6] -22.4%

Nc1ccccc1S(=O)(=O)Nc1ccccc1
inactive: [1] 30.9% | [2] 18.9% | [3] 12.5% | [4] -10.3% | [5] -28.4% | [6] 21.4%

O=S1(=O)CS/C(=N\C(=S)N(c2ccccc2)c2ccccc2)N1c1ccccc1
inactive: [1] 32.5% | [2] -11.3% | [3] -3.4% | [4] 18.2% | [5] 4.75% | [6] 2.2%

COc1cc([C@@H]2c3cc4c(cc3[C@H](OC3OC5COC(c6ccco6)OC5C(O)C3O)C3COC(=O)[C@@H]32)OCO4)cc(OC)c1OC (stereo partly specified)
inactive: [1] 7.25% | [2] 18.8% | [3] 7.6% | [4] 17.9% | [5] 0.2% | [6] -42%

CO/N=C1/OC(=O)OCC1(c1ccccc1)c1ccccc1
inactive: [1] 5.45% | [2] -3.4% | [3] 2.7% | [4] 11.1% | [5] 6.3% | [6] -3.3%

Cc1cccc(NC(=O)c2ccc(Cl)cc2Cl)c1
inactive: [1] 9.1% | [2] 14.1% | [3] 6.8% | [4] 13.6% | [5] 21.3% | [6] 22.2%

O=C(O)CCCCC1CCCCC1
inactive: [1] 53.1% | [2] 17.1% | [3] 38.8% | [4] 17.1% | [5] 33.6% | [6] 43.1%

CCN1CCC(O)C1 (stereo unspecified)
inactive: [1] 18.6% | [2] -0.1% | [3] 19.2% | [4] 14.2% | [5] 26% | [6] 30.9%

CC1CCC2C(C)C(=O)OC2C2(C)C(=O)C=CC12 (stereo unspecified)
inactive: [1] 11.9% | [2] -12.3% | [3] 13.7% | [4] 22.6% | [5] 2.7% | [6] -27.4%

COc1ccc(C(=O)O)c(Cc2ccc3ccccc3c2)c1
inactive: [1] 0.4% | [2] -4.7% | [3] 4.3% | [4] 10% | [5] -5.95% | [6] 36%

CC(=O)OCC1OC(OC(C)=O)C(NC(=O)c2ccccc2)C(OC(C)=O)C1OC(C)=O (stereo unspecified)
inactive: [1] -2.1% | [2] -3.45% | [3] -3.5% | [4] -20.6% | [5] 17.4% | [6] -1.5%

COc1cccc2c(SC)c(C)[nH]c12
inactive: [1] 14.9% | [2] -0.4% | [3] 18.8% | [4] -0.05% | [5] -19.8% | [6] 14.8%

CCCCN(CCCC)C(=N)c1ccccc1C
inactive: [1] 4.8% | [2] -13.9% | [3] 10.9% | [4] -23.6% | [5] 1.55% | [6] -3.35%

c1ccc2nc3c(cc2c1)c1c(c2ccccc23)CCCC1
inactive: [1] 11.2% | [2] -10.5% | [3] 20.4% | [4] -25.4% | [5] -14.6% | [6] 22.9%

CC(C)C1Oc2ccc(Br)cc2C1O (stereo unspecified)
inactive: [1] 11.2% | [2] 8.15% | [3] 2.25% | [4] -13.1% | [5] 18.7% | [6] 5.6%

C1=NC(c2ccccc2)=CN(C2CCCCCCCCCCC2)C1(c1ccccc1)C1CCCCCCCCCCC1 (stereo unspecified)
inactive: [1] -18.2% | [2] -8.55% | [3] -12% | [4] -19.4% | [5] 12.3% | [6] 13.2%

CN(C)CCCC(=O)O
inactive: [1] -13.3% | [2] -45.4% | [3] -14.1% | [4] 2.8% | [5] -31.9% | [6] -0.35%
